Laboratory results from PubChem BioAssay (EPA / NIEHS).
Active and inactive are the calls of the source. Rule for the calls: active = hit-call score of the fitted dose curve at least 0.9, where 1 is the maximum; inactive = score below 0.9.

What was measured:
[1] = APR_HepG2_NuclearSize_24hr: Apredica 24-hour HepG2 Assay for Nuclear Size (AID 2282907); details: high-content imaging, actives raise or lower the signal
Outline: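 Nuclear size is measured by fluorescence high-content imaging of Hoechst-labelled HepG2 nuclei after 24 hr of treatment (0.39–200 uM, 0.5% DMSO). Cells are fixed in 3.7% formaldehyde before staining, and DMSO serves as the baseline for bidirectional curve fitting.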

[2] = APR_HepG2_CellLoss_24hr: Apredica 24-hour HepG2 Assay for Cell Loss (AID 2282908); details: high-content imaging;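 for AC50: fit in both directions so a hit may be cell loss or gain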
Outline: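 Nuclear count serves as the viability measure: treated cells are fixed, permeabilized and labelled with Hoechst 33342, and six images per well are analysed to identify valid nuclei. Doses span 0.39–200 uM, and activity in either direction is scored against DMSO.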

[3] = APR_HepG2_MicrotubuleCSK_24hr: Apredica 24-hour HepG2 Assay for Microtubule CSK Stabilty (AID 2282909); details: HepG2 microtubule cytoskeleton imaging, actives raise or lower the signal
Outline: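 Compounds were applied to HepG2 cells for 24 hours across 0.39–200 uM in duplicate, with final DMSO at 0.5% v/v. Fixed, permeabilized cells were labeled for alpha-tubulin and nuclei, and tubulin fluorescence was quantified by imaging, fitted bidirectionally against DMSO.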

[4] = APR_HepG2_MitoticArrest_24hr: Apredica 24-hour HepG2 Assay for Mitotic Arrest (AID 2282910); details: high-content imaging, actives raise or lower the signal
Outline: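 HepG2, 24 hr dosing, 0.39–200 uM, 0.5% DMSO final. Formaldehyde-fixed, Triton-permeabilised, anti-phospho-histone H3 plus Hoechst. ArrayScan imaging at 20x; bidirectional fit vs DMSO baseline.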

[5] = APR_HepG2_MitoMembPot_24hr: Apredica 24-hour HepG2 Assay for Mitochondrial Membrane Potential (AID 2282911); details: imaging, actives raise or lower the signal
Outline: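 Human hepatoma HepG2 cultures received ten compound concentrations up to 200 uM for 24 hr. Membrane-potential dye signal, captured by automated fluorescence microscopy, was scored for gain or loss against DMSO controls.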

[6] = APR_HepG2_MitoMass_24hr: Apredica 24-hour HepG2 Assay for Mitochondrial Mass (AID 2282912); details: high-content imaging, actives raise or lower the signal
Outline: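 After 24 hr of treatment at 0.39 to 200 uM, HepG2 cells take up 250 nM MitoTracker Red CMXRos for 30 min and are then fixed with 3.7% formaldehyde. Per-well images are quantified, and any change in either direction is scored against solvent.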

[7] = APR_HepG2_p53Act_24hr: Apredica 24-hour HepG2 Assay for p53 Activation (AID 2282913); details: high-content imaging, actives raise or lower the signal;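 note: p53 protein immunofluorescence averaged per cell in HepG2 with Hoechst nuclei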
Outline: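 Automated fluorescence imaging quantifies p53 immunostaining in HepG2 cells after a 24 hr exposure (0.39–200 uM, duplicate, 0.5% DMSO). Nuclei are located by Hoechst 33342 staining.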

[8] = APR_HepG2_CellCycleArrest_72hr: Apredica 72-hour HepG2 Assay for Cell Cycle Arrest (AID 2282914); details: high-content imaging, actives raise or lower the signal
Outline: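 Cell cycle arrest in HepG2 was scored from nuclear DNA content after 72 hr compound treatment (0.39–200 uM). Activity, either gain or loss, was fitted against the DMSO baseline.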

[9] = APR_HepG2_CellLoss_72hr: Apredica 72-hour HepG2 Assay for Cell Loss (AID 2282915); details: high-content imaging
Outline: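 HepG2 cells exposed 72 h to compound at 0.39–200 uM (10 concentrations, duplicate) in 0.5% DMSO. Fixed with 3.7% formaldehyde and Hoechst 33342-stained. Imaged at 20x; nuclear count gives cell number, fitted bidirectionally versus DMSO.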

[10] = APR_HepG2_P-H2AX_72hr: Apredica 72-hour HepG2 Assay for H2AX Phosphorylation (AID 2282916); details: imaging, actives raise or lower the signal;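 note: phospho-histone H2A.x immunostain intensity per cell marking DNA damage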
Outline: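 Human hepatoma HepG2 cells are dosed across ten concentrations (0.39 to 200 uM, 0.5% v/v DMSO) and incubated 72 hr. Phospho-histone H2A.x is then detected by antibody staining alongside c-Jun and Hoechst, and quantified by automated fluorescence imaging.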

[11] = APR_HepG2_MitoMembPot_72hr: Apredica 72-hour HepG2 Assay for Mitochondrial Membrane Potential (AID 2282917); details: imaging, actives raise or lower the signal
Outline: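 HepG2 cells dosed 72 hr with compound at 0.39–200 uM in duplicate, 0.5% v/v DMSO final. Mitochondria stained with 250 nM MitoTracker Red CMXRos for 30 min before formaldehyde fixation, imaged by high-content fluorescence; bidirectional fit versus DMSO.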

[12] = APR_HepG2_MitoticArrest_72hr: Apredica 72-hour HepG2 Assay for Mitotic Arrest (AID 2282918); details: high-content imaging, actives raise or lower the signal
Outline: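 Mitotic arrest in HepG2 is scored from phospho-histone H3 staining after 72 hr dosing across 0.39–200 uM, with DMSO at 0.5% v/v. Nuclei are identified by Hoechst 33342 and fluorescence intensity is quantified per cell.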

[13] = APR_HepG2_MicrotubuleCSK_72hr: Apredica 72-hour HepG2 Assay for Microtubule CSK Stabilty (AID 2282919); details: HepG2 microtubule cytoskeleton, high-content imaging, actives raise or lower the signal
Outline: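 HepG2, 72 hr cmpd exposure, 0.39–200 uM (10 pts, duplicate), 0.5% DMSO. 3.7% formaldehyde fix, 0.5% Triton perm, anti-alpha-tubulin/Cy5 plus Hoechst. HCS fluorescence intensity; bidirectional fit vs DMSO baseline; taxol as positive control.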

[14] = APR_HepG2_P-H2AX_24hr: Apredica 24-hour HepG2 Assay for H2AX Phosphorylation (AID 2282920); details: high-content imaging, actives raise or lower the signal
Outline: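 Signal comes from a FITC-labeled secondary detecting phospho-histone H2A.x in fixed HepG2 cells, quantified by automated imaging at 20x. Dosing ran 24 hr across 0.39–200 uM with 0.5% v/v DMSO.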

[15] = APR_HepG2_StressKinase_72hr: Apredica 72-hour HepG2 Assay for Stress Kinase (AID 2282921); details: HepG2 stress kinase (phospho-c-Jun) imaging, actives raise or lower the signal
Outline: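 After a 72 h compound treatment spanning 0.39 to 200 uM, formaldehyde-fixed cells are labelled for phosphorylated c-Jun and nuclei, imaged by automated fluorescence microscopy, and activity is fitted in both directions relative to DMSO controls.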

[16] = APR_HepG2_StressKinase_24hr: Apredica 24-hour HepG2 Assay for Stress Kinase (AID 2282922); details: HepG2 stress kinase (phospho-c-Jun) imaging, actives raise or lower the signal
Outline: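 Read-out: phospho-c-Jun immunofluorescence (Cy3 secondary) quantified by high-content imaging at 20x, nuclei defined by Hoechst 33342. Human HepG2 liver cells dosed 24 hr, 0.39–200 uM, DMSO 0.5% v/v; gain or loss of signal fitted relative to DMSO.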

[17] = APR_HepG2_p53Act_72hr: Apredica 72-hour HepG2 Assay for p53 Activation (AID 2282923); details: high-content imaging, actives raise or lower the signal;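 note: average cellular p53 protein immunofluorescence intensity in HepG2 cells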
Outline: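 Imaging-based endpoint: after 72 hr compound exposure (up to 200 uM, 0.5% DMSO), fixed and permeabilized monolayers were labelled with anti-p53 antibody and imaged; signal change in either direction was fitted relative to DMSO controls.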

[18] = APR_HepG2_MitoMass_72hr: Apredica 72-hour HepG2 Assay for Mitochondrial Mass (AID 2282924); details: high-content imaging, actives raise or lower the signal;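 note: MitoTracker Red CMXRos stain intensity per cell imaged as mitochondrial mass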
Outline: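 Read-out: MitoTracker Red fluorescence intensity from automated imaging (20x, six fields per well) in human HepG2 liver cells. Dosing ran 72 hr, 0.39–200 uM, 0.5% DMSO; bidirectional curve fitting versus DMSO baseline.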

[19] = APR_HepG2_NuclearSize_72hr: Apredica 72-hour HepG2 Assay for Nuclear Size (AID 2282925); details: high-content imaging, actives raise or lower the signal
Outline: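 Read-out: nuclear diameter from Hoechst 33342 images (ArrayScan, 20x, six fields/well), via cell-cycle image analysis. HepG2 were dosed 0.39–200 uM for 72 hr in 0.5% DMSO. Bidirectional fit relative to DMSO.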

Measured: AC50

CNC(=O)Oc1cccc2c1OC(C)(C)C2
inactive: all assays above

CN(C)c1ccc(C(=O)c2ccc(N(C)C)cc2)cc1
inactive: [1] | [5] | [6] | [11] | [13]
active: [2] 1.64 µM | [3] 0.403 µM | [4] 0.538 µM | [7] 0.317 µM | [9] 1.75 µM | [10] 15.4 µM | [12] 16.5 µM | [14] 26.7 µM | [15] 9.87 µM | [16] 14 µM | [17] 0.292 µM | [18] 0.855 µM | [19] 1.91 µM

Nc1ccc(Oc2ccc(N)cc2)cc1
not listed: [8]
inactive: all other assays above

CCCCCOC(=O)c1ccccc1C(=O)OCCCCC
active: [9] 106 µM
not listed: [8]
inactive: all other assays above

ClC1=C(Cl)C2(Cl)C3C(Cl)C=CC3C1(Cl)C2(Cl)Cl (configuration not stated)
active: [1] 101 µM | [2] 99.2 µM | [3] 68.7 µM | [4] 76.8 µM | [6] 55 µM | [7] 67.9 µM | [9] 56 µM | [10] 65.9 µM | [12] 51.3 µM | [13] 88.5 µM | [14] 80.7 µM | [15] 84.8 µM | [17] 63.7 µM | [18] 88.9 µM
inactive: [5] | [11] | [16] | [19]

O=P(OCCCl)(OCCCl)OCCCl
not listed: [8] | [11] | [12] | [13] | [18]
inactive: all other assays above

C[N+](C)(C)CC1CO1 (configuration not stated)
not listed: [8] | [11] | [12] | [13] | [18]
inactive: all other assays above

COC(=O)Nc1nc2ccccc2[nH]1
inactive: [1] | [3] | [5] | [6] | [11] | [12] | [13]
active: [2] 7.04 µM | [4] 3.45 µM | [7] 3.13 µM | [9] 5.59 µM | [10] 5.9 µM | [14] 5.54 µM | [15] 6.75 µM | [16] 36.3 µM | [17] 2.8 µM | [18] 5.43 µM | [19] 9.08 µM

CCCCOC(=O)c1ccccc1C(=O)OCc1ccccc1
active: [2] 48.5 µM | [9] 60.3 µM | [17] 98.9 µM
not listed: [8]
inactive: all other assays above

O=[N+]([O-])C(Br)(CO)CO
active: [2] 25.6 µM | [5] 84.6 µM | [9] 35.5 µM | [19] 163 µM
not listed: [7] | [8] | [17]
inactive: all other assays above

CCCSC(=O)N(CCC)CCC
not listed: [8]
inactive: all other assays above

O=C1CCCO1
not listed: [8]
inactive: all other assays above

Nc1ccc(N=Nc2ccccc2)cc1
active: [8] 23.6 µM | [9] 99.4 µM | [10] 63.4 µM | [17] 71.1 µM
not listed: [11] | [12] | [13] | [18]
inactive: all other assays above

N#CC(Br)(Br)C(N)=O
not listed: [8]
inactive: all other assays above

CC(C)(C)OOC(C)(C)CCC(C)(C)OOC(C)(C)C
active: [6] 56.5 µM | [9] 56.1 µM | [11] 52.8 µM | [12] 54.8 µM
not listed: [8]
inactive: all other assays above

CN(C)C(=O)Nc1ccc(Cl)cc1
inactive: all assays above
